From PubChem
Furin inhibitor: blocks human furin protease activity | purified furin, fluorogenic substrate cleavage | 0.061% of 220,000 active | inhibition, % at 20 µM or 30 µM | P09958; in the data active = inhibition above about 25%
HSV replic up: increases HSV replication in cells; AID 1956; 0.005% of 220,000 active; HSV replication augmentation in cells, fold increase; maximum fold increase; in the data active = maximum fold increase above about 1.5; inconclusive = no clear call, values can overlap the other calls; tested in PC3 cells
NCF1 inh: inhibitors of human p47phox binding; inhibition, % at 24.7 µM; 0.53% of 220,000 active; p47phox/p22phox peptide binding, fluorescence polarization, 2 h;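 active = inhibition above about 30%, limit read from the data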;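 also: 0% = p47phox with labelled peptide and 100% = labelled peptide alone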
Target sequence (P14598 whole entry, looked up): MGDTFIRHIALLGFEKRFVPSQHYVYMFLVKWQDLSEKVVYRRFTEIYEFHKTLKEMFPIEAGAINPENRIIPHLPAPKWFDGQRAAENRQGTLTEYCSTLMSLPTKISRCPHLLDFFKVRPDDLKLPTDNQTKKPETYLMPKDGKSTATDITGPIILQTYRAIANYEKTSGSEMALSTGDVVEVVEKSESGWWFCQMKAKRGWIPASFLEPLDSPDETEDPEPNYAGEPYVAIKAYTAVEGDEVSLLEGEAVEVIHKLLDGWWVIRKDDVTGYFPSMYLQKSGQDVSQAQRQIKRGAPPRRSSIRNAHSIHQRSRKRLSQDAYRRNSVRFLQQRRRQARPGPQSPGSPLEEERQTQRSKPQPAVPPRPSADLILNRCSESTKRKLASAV
Wee1 stabilizer: blocks degradation of human Wee1 kinase | P30291 | HeLa Luc-Wee1K328M stability, luciferase luminescence; 100% = proteasome inhibitor MG132 effect | reporter increase, % at 5 µM | 1.2% of 220,000 active | AID 1321;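 active = activation above the mean of all tested compounds plus 3 SD, set per screening run, cut at about 8.8% in these data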;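 also: cells exposed to compound for 20 h before luminescence read; 0% = DMSO alone and 100% = MG132 at 30 µM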
EP2 antag: blocks the human prostaglandin E2 receptor EP2 | 0.52% of 260,000 active | C6 glioma cells expressing human EP2, cAMP TR-FRET; cells stimulated with saturating PGE2 | inhibition, % at 25 µM | P43116;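 active = percent inhibition above 40 after rounding to a whole number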;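 also: rat C6 glioma host cells with rolipram phosphodiesterase inhibitor present; the protocol text gives 20 µM as final concentration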
EP2 modulator: modulates human prostaglandin E2 receptor EP2 signaling; P43116; induction, % at 25 µM; EP2-expressing cells, cAMP HTRF FRET, PGE2 co-stimulation; 0.83% of 260,000 active;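 active = compounds whose cAMP rise, as percent of the full-agonist control response, exceeds 60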;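 also: rat C6 glioma line stably carrying human EP2 under a CMV promoter; the protocol text gives 20 µM as final concentration; 100% = response of wells given 1 µM PGE2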
The depositor's hits bear a star; i = inactive; ? = inconclusive; . = not tested or not shown; ! = not active in a repeat. Sampled rows, rich in hits. Any-hit rate of the full collection: about 2.8%.

SMILES	Furin inhibitor	HSV replic up	NCF1 inh	Wee1 stabilizer	EP2 antag	EP2 modulator
Cc1noc(C)c1C(=O)N1CCC(C(=O)c2nc3ccccc3s2)CC1	.	.	.	.	.	-31.3
COc1ccc(NC(=O)CSc2nc(C(C)C)nc3sc(C)c(C)c23)cc1	.	.	.	.	18.5	20.3
Cc1ccc(C)c2nc(SCC(=O)Nc3nccs3)c(C#N)cc12	.	.	.	.	25.8	69.8*
O=C(Nc1ccccc1N1CCN(C(=O)c2ccccc2)CC1)c1cccc(Cl)c1	-26.0	i	-2.3	9.2*	1.7	11.1
CCCc1nc(SCC(=O)Nc2c(C)cccc2C)c2ccccc2n1	.	.	.	.	9.4	-36.3
Cc1nn(-c2ccccc2)c2c1C(c1ccc(Br)s1)C(C#N)=C(N)O2 (centres undefined)	-6.5	i	-10.1	9.1*	17.5	-36.7
Nc1cc(CN2C(=O)c3ccccc3C2=O)cc(Cl)c1O	-20.0	i	-13.8	1.2	13.0	-4.8
O=C1c2cccc3c([N+](=O)[O-])ccc(c23)C(=O)N1CCc1ccccn1	-27.3	.	-7.5	0.0	9.9	-24.0
CCc1cc2c(NCC(C)O)ncnc2s1 (centres undefined)	.	.	.	.	15.9	-59.8
O=C(CN1CCC(C(=O)c2ccc(Cl)cc2)CC1)NC1CCCCC1	.	.	.	.	10.2	-28.5
CCOc1ccccc1NC(=O)c1nc(-c2ccccc2)oc1C	-31.0	i	-29.7	0.7	6.2	63.1*
Oc1cc2ccccc2cc1-c1n[nH]c(=S)o1	-16.1	i	-9.2	8.9*	5.7	5.1
NC(=O)[C@@H]1CCCCNc2c(F)cc([N+](=O)[O-])cc2C(=O)N[C@@H](CC(=O)O)C(=O)NCC(=O)N1	-9.3	i	-8.5	16.8*	13.1	7.1
O=C(Nc1ccccc1O)c1csc2c1CCCC2	-15.2	i	-5.6	9.4*	9.4	-41.6
O=[N+]([O-])c1cccc(-c2ccc(C(=S)N3CCOCC3)o2)c1	-8.1	i	-3.4	6.3	4.0	-85.9
O=C(NC1CCCC1)c1ccccc1OCc1ccccc1	-17.3	i	5.6	0.8	8.0	61.6*
CCN(c1ccccc1)c1nc(C#N)nc(N(CC)c2ccccc2)n1	-19.7	i	-10.2	-1.3	3.7	41.7
O=C1Nc2ccc(S(=O)(=O)Nc3ccccc3Cl)c3cccc1c23	.	.	.	.	16.1	-36.5
Nc1ncnc2c1C1(CCCCC1)Cc1ccccc1-2	-13.8	i	-1.2	-1.4	9.2	80.5*!
Cc1ccc(O)c(CN[C@@H]2CCC(=O)N[C@H]2c2cc(F)cc(F)c2)c1	.	.	.	.	6.3	0.6
COc1cccc(C(=O)COc2ccccc2-c2ccccc2)c1	-13.8	i	5.6	5.3	8.1	61.2*
Cc1nc2scc(-c3cccs3)c2c(=O)n1-n1cccc1	-13.3	i	5.3	-0.8	14.2	34.2
Cn1c(=O)n(Cc2ccccc2Cl)c2ccccc21	-30.3	i	-6.1	4.2	10.4	60.6*
CCOC(=O)c1c(CN(C)C)n(-c2ccccc2)c2cc(Br)c(OC)cc12	-30.2	i	-15.2	0.2	3.3	44.0
COc1cccc(CN2CCN(C(=O)C3=NNC(=O)CC3)[C@@H](C)C2)c1	.	.	.	.	.	-24.6
SMILES	Furin inhibitor	HSV replic up	NCF1 inh	Wee1 stabilizer	EP2 antag	EP2 modulator
Cc1ccc(-c2cc(C(=O)NCc3cccnc3)no2)cc1	25.1*	i	-0.4	1.5	2.0	2.1
Cn1c(=O)c2[nH]c(N=NNc3ccccc3F)nc2n(C)c1=O	-2.7	i	-7.1	2.3	12.3	-15.9
COCCn1nnnc1CN(Cc1cccs1)Cc1cc2cc3c(cc2[nH]c1=O)OCO3	.	.	.	.	10.1	-26.1
Cc1ccc2nc(N3CC(=O)Nc4ccccc43)nc(-c3ccccc3)c2c1	-9.3	i	-12.9	9.6*	5.9	36.2
CC(C)NCC(O)c1ccc(NS(C)(=O)=O)cc1 (centres undefined)	.	i	-11.8	-2.9	14.1	14.7
Nc1nc(N)c(-c2cccc(C(F)(F)F)c2)c(Cc2cccc(C(F)(F)F)c2)n1	.	.	.	.	62.5*	-44.3
CC(C)c1ccc(N(CC(=O)NC(C)(C)C)C(=O)c2snc(C(N)=O)c2N)cc1	.	.	.	.	17.0	-45.0
CCn1c(CCCc2nc3c([nH]2)c(=O)n(C)c(=O)n3C)nc2c1c(=O)n(C)c(=O)n2C	.	.	.	.	44.8*	-3.6
Cc1nn(CC(=O)NCC(C)c2ccccc2)c(=O)c2cc3sccc3n12 (centres undefined)	.	.	.	.	.	-42.8
CC(=O)Nc1ccc(N2C(C(C)=O)=NN(c3ccccc3)C2c2cccs2)cc1 (centres undefined)	-8.7	i	-13.2	-1.5	4.7	24.7
Nc1cccc2c1C(=O)N(Cc1cccc(Cl)c1)C2=O	-9.8	i	2.8	11.2*	5.2	12.7
Cc1nc2ccccc2nc1-c1ccc(N=[N+]([O-])c2ccc(-c3nc4ccccc4nc3C)cc2)cc1	.	.	.	.	53.6*	7.0
N#CC1=C(N)OC2=C(CN(Cc3ccccc3)C/C2=C\c2cccnc2)C1c1cccnc1 (centres undefined)	-13.7	i	123.1*	-1.4	8.8	-15.2
CC(NC(=O)c1ccccc1)c1nnc(SCc2nc3ccccc3c(=O)[nH]2)n1C (centres undefined)	-19.3	i	-10.7	8.8*	7.7	20.2
CCc1ccc(NC(=O)COc2ccc3c(C)cc(=O)oc3c2)cc1	.	.	.	.	9.7	-14.5
O=c1[nH]c(/C=C/c2cccc3ccccc23)nc2ccccc12	-2.8	i	53.8*	3.9	2.2	-28.2
CCCCc1ccc(Nc2nc(CCC)cc(=O)[nH]2)cc1	-15.5	i	-1.7	0.6	11.1	60.6*
O=C(O)C1CCCCC1C(=O)NCc1cn2ccccc2n1 (centres undefined)	-19.3	i	36.5*	-0.7	11.7	14.1
CCC(C)(C)NC(=O)C(c1ccccn1)N(Cc1ccccc1)C(=O)c1csnn1 (centres undefined)	.	.	.	.	15.3	-7.6
Cc1cc(C)cc(Oc2coc3cc(OC(=O)c4cccs4)ccc3c2=O)c1	-10.0	i	-1.7	-3.4	13.8	7.7
Oc1ccc(-c2nc3cnccn3c2NCCc2ccccc2)cc1	.	.	.	.	.	-73.1
Cc1ccc(-n2sc3ccccc3c2=O)cc1	-14.2	i	101.2*	2.5	20.6	-15.3
CC(=O)OCC(=O)[C@H]1CCC2C3CCC4=CC(=O)CC[C@]4(C)C3CC[C@@]21C (some centres undefined)	.	.	.	.	8.8	7.2
CCNC(=S)N(CCN(C)C)Cc1cc2cc(CC)ccc2[nH]c1=O	.	.	.	.	9.2	63.5*
Cc1ccccc1Nc1c(-c2cccnc2)nc2ccccn12	-6.2	i	4.6	-4.3	3.8	3.4
O=C(Nc1ccc(Cl)c(C(F)(F)F)c1)NC1CC2CCCC(C1)N2Cc1ccccc1 (centres undefined)	-28.0	i	-44.3	-1.8	50.8*	-122.6
COc1ccccc1N=Nc1nc(-c2ccccc2)c(-c2ccccc2)[nH]1	-15.1	i	119.1*	-2.2	10.6	28.2
Cc1cc(C)nc(NS(=O)(=O)c2ccc(NC(=O)COc3ccccc3)cc2)n1	-14.4	i	-6.8	-0.6	7.5	39.3
Cc1nc(C)n(CCNC(=O)c2[nH]c3c(Cl)cccc3c2C)n1	.	.	.	.	10.1	-47.4
O=c1nc(N/N=C/c2c[nH]c3ccccc23)cn[nH]1	4.0	i	-15.8	-4.0	10.0	-56.0
